Reference: publication PMC4336329 (PLoS ONE, 2015)
The whole screen tested about 310,000 compounds, of which about 14,000 (4.5%) showed an effect of 50% or more. The effect is printed as a negative number. The list comes from a sample in which strong results are over-represented; it also holds similar structures and randomly drawn compounds.

target: human ether-à-go-go-related gene (hERG) potassium channel (human, UniProt Q12809); test: primary screen, population patch clamp on CHO cells stably expressing hERG; higher = less effect of the substance
Sequence (Q12809 whole entry, looked up): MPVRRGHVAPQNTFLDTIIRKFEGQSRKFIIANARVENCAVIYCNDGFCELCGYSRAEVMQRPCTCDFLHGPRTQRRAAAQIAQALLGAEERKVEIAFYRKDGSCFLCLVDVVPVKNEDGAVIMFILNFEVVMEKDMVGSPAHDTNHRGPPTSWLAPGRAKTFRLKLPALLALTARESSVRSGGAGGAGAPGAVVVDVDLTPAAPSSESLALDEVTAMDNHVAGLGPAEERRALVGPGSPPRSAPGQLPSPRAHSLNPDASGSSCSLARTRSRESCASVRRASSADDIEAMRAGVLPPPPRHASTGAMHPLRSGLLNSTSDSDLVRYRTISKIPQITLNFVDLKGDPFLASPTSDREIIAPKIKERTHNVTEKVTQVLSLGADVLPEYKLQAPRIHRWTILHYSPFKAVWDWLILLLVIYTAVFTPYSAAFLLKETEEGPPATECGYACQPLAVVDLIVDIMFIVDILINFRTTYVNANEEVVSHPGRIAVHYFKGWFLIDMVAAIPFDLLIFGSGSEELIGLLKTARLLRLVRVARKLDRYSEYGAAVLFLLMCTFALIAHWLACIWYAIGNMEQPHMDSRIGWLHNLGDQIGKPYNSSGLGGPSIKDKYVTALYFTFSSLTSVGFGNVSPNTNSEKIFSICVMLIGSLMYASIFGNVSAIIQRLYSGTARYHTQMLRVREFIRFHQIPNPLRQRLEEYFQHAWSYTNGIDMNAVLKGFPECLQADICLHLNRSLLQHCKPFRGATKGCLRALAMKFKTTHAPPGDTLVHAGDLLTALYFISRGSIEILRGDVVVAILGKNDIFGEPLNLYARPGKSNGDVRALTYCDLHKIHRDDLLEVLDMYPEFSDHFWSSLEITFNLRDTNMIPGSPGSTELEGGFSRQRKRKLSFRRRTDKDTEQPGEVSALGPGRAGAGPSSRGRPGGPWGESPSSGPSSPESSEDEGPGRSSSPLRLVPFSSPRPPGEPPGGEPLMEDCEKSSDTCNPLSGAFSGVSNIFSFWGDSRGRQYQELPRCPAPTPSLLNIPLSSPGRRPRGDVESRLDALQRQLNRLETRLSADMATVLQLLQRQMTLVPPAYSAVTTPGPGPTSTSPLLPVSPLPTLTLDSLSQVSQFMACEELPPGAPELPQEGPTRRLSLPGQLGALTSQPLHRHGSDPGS
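Also: peak tail current of the secondary pulse compared with the same well before compound.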

SMILES	hERG current change (%, negative = inhibition) at 10uM
CCn1cc(C(=O)NC2CCCCCC2)c(=O)c2cc(S(=O)(=O)N3CCCCC3)ccc21	8.24%
COCc1c(C(=O)Nc2ccc3nc(N4CCOCC4)sc3c2)oc2ccccc12	-31.2%
Cc1ccc2c(c1)C1CN(C)CCC1N2C(=O)COc1ccc(N(C)S(=O)(=O)c2cccs2)cc1 (stereo not shown)	-52.9%
Cc1ccc(Cc2nnc(SCC(=O)Nc3ccc(C)cc3C)[nH]c2=O)cc1	5.33%
Cc1ccc(S(=O)(=O)N(CC(=O)N2CCCC2)C2CCCCC2)cc1	-37.7%
COc1ccc2c(c1OC)C(=O)N(c1ccc(O)cc1)C2	13.5%
Cc1ccnc(NC(=O)CNC(=O)c2ccc3ccccc3c2)c1	-12.5%
Nn1c(SCC(=O)NC2CCCCC2)nnc1-c1ccccc1F	-3.17%
COc1ccc(N2CCc3c(C)nc(SC)nc32)cc1	3.4%
Cc1cccnc1NC(=O)C1CCN(S(=O)(=O)c2cccs2)CC1	-6.07%
COc1cc(O)c(C(CCN2CCCC2)c2ccc(N(C)C)cc2)c(OC)c1 (stereo not shown)	-10%
C=CCc1cc(Cl)ccc1OCCn1ccnc1.O=C(O)C(=O)O	-10.1%
COc1ccc(CNC(=O)c2ccc(-c3ccccc3)cc2)cc1OC	0.777%
CCOc1ccc2nc(N(CCCN(C)C)C(=O)c3ccc(C(=O)c4ccccc4)cc3)sc2c1.Cl	-35.5%
O=C(CSc1ccc2nnc(-c3ccccn3)n2n1)NCC1CCCO1 (stereo not shown)	-8.53%
O=C(NCc1ccccc1)c1ccc2c(=O)n(CC3CCCO3)c(=S)[nH]c2c1 (stereo not shown)	-2.39%
COc1ccc(NC(=O)COC(=O)c2c3c(nc4ccccc24)CCCC3)cc1Cl	9.73%
O=C(N/N=C/c1ccc(OC2CSC2)cc1)c1ccccc1	-13.6%
COc1ccc(C2=NS(=O)(=O)N(C)C(C(=O)NCc3ccc(F)cc3)=C2)cc1OC	-59%
CC(C)C1Oc2ccccc2N(CC(=O)N(C)C2CCCCC2)C1=O (stereo not shown)	-10.1%

SMILES	hERG current change (%, negative = inhibition) at 10uM
CCn1c(SC)nnc1-c1ccc(S(=O)(=O)N2CCCCC2)cc1	-12.1%
CCOc1ccc(N2CC(C(=O)N3CC(C)OC(C)C3)CC2=O)cc1 (stereo not shown)	20%
Cc1ccccc1CN1CCCOCCS1(=O)=O	-0.4%
O=C(CN1CCN(Cc2ccc(F)cc2)CC1)Nc1ccccc1F	-35.2%
COc1ccc(C(=O)N2CCN(c3ccccc3Cl)CC2)cc1S(=O)(=O)NC1CC1	-32.7%
CC(C)Sc1nnc([C@@H]2CCCN2C(=O)OC(C)(C)C)o1	14.7%
C=CCc1ccc(OCC(O)COCC)c(OC)c1 (stereo not shown)	-3.56%
CCc1ccc(-c2nc(CN3CCC(C(=O)NCc4ccco4)CC3)c(C)o2)cc1	-66.3%
CC(C)c1ccc(OCC(=O)Nc2ccc(S(=O)(=O)Nc3ccccn3)cc2)cc1	10.7%
COc1ccc(CC(=O)Nc2ccc(-c3nnc(-c4ccc(C)cc4)o3)cc2)cc1	19.1%
COc1ccc(N2CCN(CCCNC(=O)CN3CCN(Cc4ccccc4C)C3=O)CC2)cc1	-46.5%
O=C(NCc1ccc2c(c1)OCO2)c1ccc(Br)s1	6.32%
COCCn1c(C)cc(C(=O)CN2C(=O)NC3(CCCCCCC3)C2=O)c1C	-59%
Cc1ccc(CS(=O)Cc2ccc(C(=O)N3CCOCC3)o2)cc1 (stereo not shown)	-33.3%
COc1ccc(-n2cc(CNCCCN3CCCC3=O)c(-c3ccccc3Cl)n2)cc1	-60.9%
CC(Sc1nnc(COc2ccc(Cl)cc2)n1Cc1ccco1)C(=O)N1CCNC1=O (stereo not shown)	-55.9%
Cc1cccc(NC(=O)CSCC(=O)N2CCN(Cc3ccc4c(c3)OCO4)CC2)c1	-23.3%
Cl.N=c1sccn1CC(=O)Nc1ccccc1-c1ccccc1	-2.05%
O=C(CN1C(=O)NC2(CCCC2)C1=O)N1CCN(S(=O)(=O)c2ccccc2F)CC1	22.3%
CC#CC(=O)N1CCC(CO)(CCc2ccccc2)CC1	1.33%
